This is an account of results in PubChem BioAssay.

Results filed as inconclusive are left out. Activity calls are given as the source filed them. No cut-off is given here; in the data, nearly all actives have AC50 up to about 26 µM.

A short description of the assay: viability loss in pontine glioma line – cell-based, SU-DIPG-XVII, MIPE5.0, CellTiter-Glo, qHTS, dose response (AID 1347060).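 For AC50: cells exposed to compound for 48 hours before viability readout.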 As to conditions: CellTiter-Glo ATP luminescence.
For the molecule `CN1CCN(C2CCC(n3cc(-c4ccc(Oc5ccccc5)cc4)c4c(N)ncnc43)CC2)CC1` (stereo not drawn), the AC50 (as a rule, the concentration at which the activity in the assay is half-maximal) was 1.48 µM (active).
On the same count and under the same terms, the value for `C=CC(=O)Nc1cccc(Nc2nc(Nc3ccc(Oc4ccnc(C(=O)NC)c4)cc3)ncc2F)c1` was 10.5 µM (active).
On to `COc1cc2c(cc1OC)CN(CCc1ccc(-n3nnc(-c4cc(OC)c(OC)cc4NC(=O)c4cc(=O)c5ccccc5o4)n3)cc1)CC2`, for which the result was inactive.
On the same count and under the same terms, the value for `COc1ccc(C(=O)N2CCN(C(=O)/C=C/c3ccc(Br)cc3)CC2)cc1` was “inactive”.
Turning to `C=CC(=O)Nc1cccc(C)c1Nc1ncc2cc(-c3c(Cl)c(OC)cc(OC)c3Cl)ccc2n1`, the AC50 is 14.8 µM (active).
As to `Cc1cnc(NC(=O)c2cc(Oc3cnc(C(=O)N(C)C)nc3)c3cc(C)oc3c2)cn1`, the call was inactive.
Still for that read-out and setting: for `CC(C)(CO)n1cc(C(=O)c2cncc(NC(=O)Cc3ccc(Cl)cn3)c2)c2cnc(N)nc21` the value was “inactive”; for `CCCNC(=O)c1cn2ncnc(Nc3cc(C(=O)NC4CC4)ccc3C)c2c1C`, “inactive”; for `CC(C)[C@](O)(c1ccc2cc(OC(F)F)c(OC(F)F)cc2c1)c1cn[nH]n1`, “inactive”.
Same read-out and setting: for `Cn1cc(-c2c[nH]c3ncnc(N4CCOCC4)c23)cn1` the value was “inactive”.
Turning to `C[C@@H](OC[C@@]1(c2ccccc2)CC[C@]2(CCC(=O)N2)CN1)c1cc(C(F)(F)F)cc(C(F)(F)F)c1`, the AC50 was 20.9 µM (active).
Take `C[C@]1(C(=O)N(CCCC(=O)O)Cc2cccc(Cl)c2)CCN1C(=O)c1csc2ccccc12`: the molecule was called inactive.
With `COC1CCC(N2C(=O)CNc3ncc(-c4ccc(C(C)(C)O)nc4)nc32)CC1` (stereo not drawn), the AC50 is 9.34 µM (active).
